# The supplement of paper PMC8728848
# This excerpt belongs to a sample that is enriched for the strongest signals.
# B1: SHCBP1-GST (Homo sapiens), Q8NEM2 (protein)
# chain: MADGSLTGGGLEAAAMAPERMGWAVEQELASLEKGLFQDEDSCSDCSYRDKPGSSLQSFMPEGKTFFPEIFQTNQLLFYERFRAYQDYILADCKASEVQEFTAEFLEKVLEPSGWRAVWHTNVFKVLVEITDVDFAALKAVVRLAEPYLCDSQVSTFTMECMKELLDLKEHRLPLQELWVVFDDSGVFDQTALAIEHVRFFYQNIWRSWDEEEEDEYDYFVRCVEPRLRLHYDILEDRVPSGLIVDYHNLLSQCEESYRKFLNLRSSLSNCNSDSEQENISMVEGLKLYSEMEQLKQKLKLIENPLLRYVFGYQKNSNIQAKGVRSSGQKITHVVSSTMMAGLLRSLLTDRLCQEPGEEEREIQFHSDPLSAINACFEGDTVIVCPGHYVVHGTFSIADSIELEGYGLPDDIVIEKRGKGDTFVDCTGADIKISGIKFVQHDAVEGILIVHRGKTTLENCVLQCETTGVTVRTSAEFLMKNSDLYGAKGAGIEIYPGSQCTLSDNGIHHCKEGILIKDFLDEHYDIPKISMVNNIIHNNEGYGVVLVKPTIFSDLQENAEDGTEENKALKIQTSGEPDVAERVDLEELIECATGKMELCARTDPSEQVEGNCEIVNELIAASTQKGQIKKKRLSELGITQADDNLMSQEMFVGIVGNQFKWNGKGSFGTFLF
# How the values were obtained:
# Assay in all cases: glycan array binding signal (z-score within array); higher = stronger binding
# Conditions in all cases: glycan notation: IUPAC condensed, linker removed
# [1] = molecular target: Fuc(a1-2)Gal(b1-3)GalNAc
# Procedure, shortened: (§1)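 Arrays were curated from the Consortium for Functional Glycomics database, 3228 in total, and kept only where the protein sequence was available. Binding is expressed as a within-array Z-score. This score was averaged across arrays of the same protein sequence at different concentrations or buffers and across linkers, and negative values can be read as non-binding.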
# [2] = molecular target: Fuc(a1-2)Gal(b1-3)GalNAc(b1-4)[Neu5Ac(a2-3)]Gal(b1-4)Glc
# Procedure, shortened: as §1
# [3] = molecular target: Fuc(a1-2)Gal(b1-3)GlcNAc(b1-3)[Neu5Ac(a2-6)Gal(b1-4)GlcNAc(b1-6)]Gal(b1-4)Glc
# Procedure, shortened: as §1
# [4] = molecular target: Fuc(a1-2)Gal(b1-3)GlcNAc6S
# Procedure, shortened: as §1
# [5] = molecular target: Fuc(a1-2)Gal(b1-3)[Fuc(a1-4)]GlcNAc
# Procedure, shortened: as §1
# [6] = molecular target: Fuc(a1-2)Gal(b1-3)[Fuc(a1-4)]GlcNAc(b1-2)Man(a1-3)[Fuc(a1-2)Gal(b1-3)[Fuc(a1-4)]GlcNAc(b1-2)Man(a1-3)]Man(b1-4)GlcNAc(b1-4)GlcNAc
# Procedure, shortened: as §1
# [7] = molecular target: Fuc(a1-2)Gal(b1-4)Glc
# Procedure, shortened: as §1
# [8] = molecular target: Fuc(a1-2)Gal(b1-4)Glc6S
# Procedure, shortened: as §1
# [9] = molecular target: Fuc(a1-2)Gal(b1-4)GlcNAc(b1-2)Man
# Procedure, shortened: as §1
# [10] = molecular target: Fuc(a1-2)Gal(b1-4)[Fuc(a1-3)]GlcNAc
# Procedure, shortened: as §1
# [11] = molecular target: Fuc(a1-2)[Gal(a1-3)]Gal(b1-4)[Fuc(a1-3)]Glc
# Procedure, shortened: as §1
# [12] = molecular target: Fuc(a1-2)[Gal(a1-3)]Gal(b1-4)[Fuc(a1-3)]GlcNAc
# Procedure, shortened: as §1
# [13] = molecular target: Fuc(a1-2)[GalNAc(a1-3)]Gal(b1-3)GlcNAc
# Procedure, shortened: as §1
# [14] = molecular target: Fuc(a1-2)[GalNAc(a1-3)]Gal(b1-3)GlcNAc(b1-2)Man(a1-3)[Fuc(a1-2)[GalNAc(a1-3)]Gal(b1-3)GlcNAc(b1-2)Man(a1-6)]Man(b1-4)GlcNAc(b1-4)GlcNAc
# Procedure, shortened: as §1
# [15] = molecular target: Fuc(a1-3)[Gal(b1-4)]GlcNAc(b1-3)GalNAc
# Procedure, shortened: as §1
# [16] = molecular target: Fuc(a1-3)[Gal3S(b1-4)]GlcNAc
# Procedure, shortened: as §1
# [17] = molecular target: Fuc(a1-3)[GalNAc(b1-4)]GlcNAc
# Procedure, shortened: as §1
# [18] = molecular target: Gal(a1-4)Gal(b1-3)GlcNAc(b1-2)Man(a1-3)[Gal(a1-4)Gal(b1-3)GlcNAc(b1-2)Man(a1-6)]Man(b1-4)GlcNAc(b1-4)GlcNAc
# Procedure, shortened: as §1
# [19] = molecular target: Gal(a1-4)GlcNAc
# Procedure, shortened: as §1
# [20] = molecular target: Gal(b1-3)Gal
# Procedure, shortened: as §1
# [21] = molecular target: Gal(b1-3)GalNAc
# Procedure, shortened: as §1
# [22] = molecular target: Gal(b1-3)GlcNAc(b1-2)Man(a1-3)[GlcNAc(b1-4)][Gal(b1-3)GlcNAc(b1-2)Man(a1-6)]Man(b1-4)GlcNAc(b1-4)GlcNAc
# Procedure, shortened: as §1
# [23] = molecular target: Gal(b1-3)GlcNAc(b1-3)Gal(b1-4)GlcNAc(b1-3)Gal(b1-4)GlcNAc(b1-2)[Gal(b1-3)GlcNAc(b1-3)Gal(b1-4)GlcNAc(b1-3)Gal(b1-4)GlcNAc(b1-6)]Man(a1-6)[Gal(b1-3)GlcNAc(b1-3)Gal(b1-4)GlcNAc(b1-3)Gal(b1-4)GlcNAc(b1-2)Man(a1-3)]Man(b1-4)GlcNAc(b1-4)[Fuc(a1-6)]GlcNAc
# Procedure, shortened: as §1
# [24] = molecular target: Gal(b1-3)GlcNAc(b1-3)GalNAc
# Procedure, shortened: as §1
# [25] = molecular target: Gal(b1-3)[Neu5Ac(a2-6)]GalNAc
# Procedure, shortened: as §1
# [26] = molecular target: Gal(b1-4)Gal
# Procedure, shortened: as §1
# [27] = molecular target: Gal(b1-4)GlcNAc(b1-2)Man(a1-3)[Gal(b1-4)GlcNAc(b1-2)Man(a1-6)]Man(b1-4)GlcNAc(b1-4)[Fuc(a1-6)]GlcNAc
# Procedure, shortened: as §1
# [28] = molecular target: Gal(b1-4)GlcNAc(b1-2)Man(a1-3)[Man(a1-6)]Man(b1-4)GlcNAc(b1-4)GlcNAc
# Procedure, shortened: as §1
binder,measurement,setting,value
B1,glycan array binding signal (z-score),[1],-0.317
same,glycan array binding signal (z-score),[2],-0.821
same,glycan array binding signal (z-score),[3],-0.751
same,glycan array binding signal (z-score),[4],-0.806
same,glycan array binding signal (z-score),[5],0.085
same,glycan array binding signal (z-score),[6],0.999
same,glycan array binding signal (z-score),[7],-0.192
same,glycan array binding signal (z-score),[8],-0.251
same,glycan array binding signal (z-score),[9],-0.583
same,glycan array binding signal (z-score),[10],-0.113
same,glycan array binding signal (z-score),[11],-0.299
same,glycan array binding signal (z-score),[12],0.298
same,glycan array binding signal (z-score),[13],-0.199
same,glycan array binding signal (z-score),[14],-0.355
same,glycan array binding signal (z-score),[15],2.35
same,glycan array binding signal (z-score),[16],-0.161
same,glycan array binding signal (z-score),[17],0.35
same,glycan array binding signal (z-score),[18],4.1
same,glycan array binding signal (z-score),[19],-0.477
same,glycan array binding signal (z-score),[20],0.702
same,glycan array binding signal (z-score),[21],-0.251
same,glycan array binding signal (z-score),[22],2.98
same,glycan array binding signal (z-score),[23],3.45
same,glycan array binding signal (z-score),[24],0.539
same,glycan array binding signal (z-score),[25],-1.01
same,glycan array binding signal (z-score),[26],-0.879
same,glycan array binding signal (z-score),[27],0.409
same,glycan array binding signal (z-score),[28],0.6
